# Measurements reported in PubChem BioAssay.
# Activity calls are given as the source filed them. How the calls were made is not given here.
# Legend:
# [1] = glutamate transport activators, MN-1 cells, MN-1 cell line (AID 1612); conditions: MN-1 motor neuron cells, stronger effect = higher value;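 further: tested at 1 µM final; 0% = mean of DMSO vehicle wells on each plate; positive means more glutamate uptake than control and negative means less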
# [2] = GFP-Q80 aggregate reduction, neuronal-like cells, cell-based, NGF-treated PC12, GFPQ80 (AID 1614); conditions: PC12 NGF-treated GFP-polyQ80 inclusion reduction;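 further: lower means fewer inclusions and 0 means no inclusions at all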
# [3] = 75Q-TubH aggregate inhibition, S. cerevisiae, yeast (AID 1616); conditions: S. cerevisiae 75Q-TubH polyglutamine aggregation suppression; stronger effect = higher value
# [4] = chitosan synthesis blockers in C. neoformans – flow cytometry, Cibacron Brilliant Red staining (AID 1347148); conditions: Cryptococcus neoformans chitosan, stronger effect = lower value; at 10 µM unless noted;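 further: compound exposure lasted three days at 37 degrees C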
SMILES,glutamate uptake change [1],inclusion score [2],aggregation suppression score [3],fold fluorescence [4]
CN(C)CC/C=C1/c2ccccc2COc2ccccc21,2.11%,2,1.19,–
COc1cc([C@@H]2c3cc4c(cc3[C@@H](O[C@@H]3O[C@@H]5CO[C@@H](C)O[C@H]5[C@H](O)[C@H]3O)[C@H]3COC(=O)[C@H]23)OCO4)cc(OC)c1O,–,–,–,5.2 [at 85 µM] (inactive)
